The values that follow come from PubChem BioAssay (NCATS).

For test [1], the target named is Cellular tumor antigen p53 (Homo sapiens) (UniProt P04637). Description: Primary qHTS for small molecule compounds that upregulate eGFP-tagged delta133p53alpha (in N-terminal) cells. (AID 2060322).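 For activation: cells pre-induced with doxycycline then dosed without doxycycline; series mostly up to about 56 µM; 0% = DMSO vehicle and 100% = reference activator.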 Note: nearly all actives have a fitted effect of over 75% in size. Note: potency is the fitted concentration of half-maximal effect. As to conditions: NCI-H358 eGFP-delta133p53alpha fluorescence, 24 h; activation: hits give high values. In short, it runs like this: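 NCI-H358 cells pre-induced 24 h with 10 ng/ml doxycycline for eGFP-delta133p53alpha, plated dox-free and exposed 24 h at 37C to titrated compounds. Fixed, Hoechst-stained; gated GFP peak intensity by laser scanning cytometry, normalized to DMSO (0%) and 57.5 uM 5-azacytidine (100%).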
(In general: In qHTS, concentration-response curves come from the screen itself.)

Test [2] addresses Aldehyde dehydrogenase, mitochondrial (Homo sapiens) (UniProt P05091). Description: qHTS for Inhibitors of the Aldehyde Dehydrogenase Family (ALDH2) Primary screen (AID 2061308).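 Note: plate controls were vehicle for no effect and reference inhibitor for full effect; nearly all actives have a fitted effect of over 55% in size.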
For test [3], the target named is Retinaldehyde dehydrogenase 3 (Homo sapiens) (UniProt P47895). Nature of the test: qHTS for Inhibitors of the Aldehyde Dehydrogenase Family (ALDH1A3) Primary screen (AID 2061315).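 Note: plate controls were DMSO vehicle for no effect and reference inhibitor for full effect.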
The nature of test [4]: BET inhibitor-based combinations targeting novel dependencies in MECOM-rearranged (r) AML: SET-2 cell line (AID 2202231).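 For viability: plate controls were DMSO treated cells for no effect and wells without cells for full effect.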 Note: nearly all actives have a fitted effect of over 35% in size. Note: potency is the fitted concentration of half-maximal effect. As to conditions: SET-2 AML cells viability, CellTiter-Glo luminescence, 48 h; viability: hits give low values, concentration not given here. In short, it runs like this:
(§1)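 Viability of cells (500 per well) is scored by luminescent CellTiter-Glo at 48 hr post-dosing. Eleven-point titrations are normalized to DMSO and empty controls and reduced to AUC values.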
For orientation: Cellular ATP, detected with luciferase, serves as a proxy for viable cell number.

Test [5] is described as follows: BET inhibitor-based combinations targeting novel dependencies in MECOM-rearranged (r) AML: OCI-AML3 cell line (AID 2202232). Note: nearly all actives have a fitted effect of over 35% in size. Note: potency is the fitted concentration of half-maximal effect. The settings on record: Potency: OCI-AML3 viability. In short, it runs like this: as §1
A short description of test [6]: BET inhibitor-based combinations targeting novel dependencies in MECOM-rearranged (r) AML: MV-4-11 cell line (AID 2202233). Note: nearly all actives have a fitted effect of over 45% in size. Note: potency is the fitted concentration of half-maximal effect. In short, it runs like this: (§2)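 Using pin-tool transfer, drugs were added in 11 doses to cells (500/well), incubated 48 hr, and assessed with CellTiter-Glo. Z-AUC is a mean-centring transformation applied separately to each screened line.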
Test [7] in a line: BET inhibitor-based combinations targeting novel dependencies in MECOM-rearranged (r) AML: HNT-34 cell line (AID 2202234). Note: nearly all actives have a fitted effect of over 35% in size. Note: potency is the fitted concentration of half-maximal effect. In short, it runs like this: as §2
Test [8] can be described thus: BET inhibitor-based combinations targeting novel dependencies in MECOM-rearranged (r) AML: UCSD-AML1 cell line (AID 2202235). Note: nearly all actives have a fitted effect of over 40% in size. Note: potency is the fitted concentration of half-maximal effect. In short, it runs like this: as §2
Test [9] can be described thus: BET inhibitor-based combinations targeting novel dependencies in MECOM-rearranged (r) AML: AML-191 cell line (AID 2202236; note: nearly all actives have a fitted effect of over 35% in size; note: potency is the fitted concentration of half-maximal effect). In short, it runs like this: as §1
The nature of test [10]: BET inhibitor-based combinations targeting novel dependencies in MECOM-rearranged (r) AML: AML-194 cell line (AID 2202237; note: nearly all actives have a fitted effect of over 40% in size; note: potency is the fitted concentration of half-maximal effect). In short, it runs like this: as §1

Where “and” joins values, the source holds several entries; their conditions need not be identical. Equal values may be shown once. Records with an inconclusive call do not appear. Values without a mark were called inactive. Calls of active or inactive are those of the source. Calls come from the whole dose curve; as a rule, active = well fitted curve in the direction sought with a large enough effect; inconclusive = small, poorly fitted or top-dose-only effect, or another doubt; inactive = no such curve, though single readings can be large; an effect the other way counts as inactive or inconclusive.

Chain of Cellular tumor antigen p53 (Homo sapiens) (P04637 whole entry, looked up): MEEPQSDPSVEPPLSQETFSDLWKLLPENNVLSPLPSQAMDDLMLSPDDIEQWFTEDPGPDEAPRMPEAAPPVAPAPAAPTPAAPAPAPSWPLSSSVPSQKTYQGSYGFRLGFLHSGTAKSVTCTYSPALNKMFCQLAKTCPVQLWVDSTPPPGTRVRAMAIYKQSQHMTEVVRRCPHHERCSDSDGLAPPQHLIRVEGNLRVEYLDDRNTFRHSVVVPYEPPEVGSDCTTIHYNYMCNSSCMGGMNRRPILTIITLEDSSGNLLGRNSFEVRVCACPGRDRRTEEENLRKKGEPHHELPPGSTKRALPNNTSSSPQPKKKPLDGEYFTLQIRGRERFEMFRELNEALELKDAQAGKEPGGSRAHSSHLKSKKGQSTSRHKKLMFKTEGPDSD

Take `CCC(CC)CC1(C(=O)Nc2ccccc2SC(=O)C(C)C)CCCCC1`: the activation in [1] was 18.8%. The Potency entry in test [2], in test [3], in test [5], in test [6], in test [7] and in test [8] was “inactive” each time. Besides, the Potency result in test [9] and in test [10] was “inactive” in each case. Further, the viability in test [4] was 117%.

Regarding `Cc1c(C(=O)Nc2ccc(N3C[C@@H](C)O[C@@H](C)C3)nc2)cccc1-c1ccc(OC(F)(F)F)cc1`, in test [1], the activation is 18.3% and -6.33%. The Potency entry in test [2], in test [3], in [5], in test [7], in test [8] and in [9] was “inactive” throughout. For the same molecule, in test [10], the Potency entry was “inactive”. In addition, in [4], the viability was 98.5%. Further, the Potency in [6] is 5250 nM (active).

As for `COc1cc2nc(-c3cc(F)ccc3O)nc(N[C@@H]3CNC[C@H]3C(C)(C)O)c2cc1OC`, the Potency was 21.3 µM (active) in [1]; 6.61 µM (active) in test [4]; 7420 nM (active) in test [5]; 6.6 nM (active) in test [6]; 4680 nM (active) in test [7]; 4170 nM (active) in test [8]. Also, the Potency in test [9] is 5250 nM (active); in test [10], 6610 nM (active). Besides, the Potency entry in [2] and in test [3] was “inactive” in each case.

Regarding `CCN1CCN(Cc2ccc(Nc3ncc(F)c(-c4cc(F)c5nc(C)n(C(C)C)c5c4)n3)nc2)CC1`, the Potency was 12 µM (active) in test [1]; 5.9 µM (active) in test [4]; 23500 nM (active) in test [5]; 296 nM (active) in test [6]; 5900 nM (active) in [7]; 662 nM (active) in test [8]. Besides, the Potency was 2950 nM (active) in [9] and 2090 nM (active) in test [10]. Also, the Potency result in test [2] and in [3] was “inactive” each time.

Consider `CNC(=O)c1ccccc1Nc1nc(Nc2ccc3c(c2OC)CCC[C@@H](N2CCN(CCO)CC2)C3)ncc1Cl`, for which the Potency in test [1] is 9.53 µM (active); in test [4] it was 18.6 µM (active). In addition, the Potency result in [2], in test [3], in test [5], in test [6], in [7] and in test [8] was “inactive” throughout. Also, the Potency result in test [9] and in test [10] was “inactive” throughout.

`CS(=O)(=O)c1ccc(C(=O)Nc2ccc(Cl)c(-c3ccccn3)c2)c(Cl)c1`: the activation in test [1] is -14.7% and -1.91%. Besides, the Potency entry in test [2], in test [3], in [5], in test [6], in test [7] and in test [8] was “inactive” throughout. Besides, the Potency entry in test [9] and in test [10] was “inactive” each time. Moreover, the viability in test [4] is 106%.

As to `COc1cc(C(=O)NC2CCN(C)CC2)c(F)cc1Nc1ncc2c(n1)N(C1CCCC1)CC(F)(F)C(=O)N2C`, the activation in test [1] is 17%. The Potency entry in test [2] and in [3] was “inactive” in each case. Moreover, the Potency in test [4] is 0.0934 µM (active); in test [5], 46.8 nM (active); in [6], 105 nM (active); in test [7], 105 nM (active); in test [8], 105 nM (active); in test [9], 118 nM (active). The Potency in test [10] was 83.3 nM (active).

With `Cc1[nH]c2ccc(F)cc2c1-c1nc2c3cccnc3c3ncccc3c2[nH]1`, in [1], the activation was -1%. Moreover, the Potency entry in [2] and in test [3] was “inactive” each time. Moreover, the Potency in [4] was 2.7 µM (active); in [5], 679 nM (active); in [6], 605 nM (active); in test [7], 679 nM (active); in [8] it was 679 nM (active); in test [9], 539 nM (active). Also, the Potency in test [10] is 762 nM (active).

`CS(=O)(=O)c1ccc(Oc2cc(F)cc(C#N)c2)c2c1[C@H](O)C(F)(F)C2`: the activation in test [1] was -20.7%. Further, the Potency entry in test [2], in test [3], in [5], in test [6], in test [7] and in [8] was “inactive” each time. In addition, the Potency result in test [9] and in test [10] was “inactive” in each case. Further, in [4], the viability was 103%.

With `CN(C)C/C=C/C(=O)Nc1cccc(C(=O)Nc2cccc(Nc3ncc(Cl)c(-c4c[nH]c5ccccc45)n3)c2)c1`, the Potency in test [1] was 0.239 µM (active); in [4], 1.05 µM (active); in [5], 166 nM (active); in test [6] it was 3.3 nM (active); in test [7] it was 235 nM (active); in [8] it was 209 nM (active). The Potency is 468 nM (active) in test [9] and 525 nM (active) in test [10]. Besides, the Potency result in test [2] and in test [3] was “inactive” in each case.

`Cc1cnc(-c2cc(N3CCN(C(=O)CCS(C)(=O)=O)CC3)ncc2Cl)c(C)c1`: in test [1], the activation is 20.4% and -10.5%. The Potency entry in test [2], in [3], in [5], in [6], in test [7] and in [8] was “inactive” in each case. The Potency entry in [9] and in [10] was “inactive” throughout. The viability in test [4] was 112%.

On to `COc1ccc(-c2cc3c(C)nc(N)nc3n(C3CCC(OCCO)CC3)c2=O)cn1` (stereo not given), for which the activation in test [1] is 3.45%. For the same molecule, the Potency entry in test [2] and in test [3] was “inactive” each time. For the same molecule, the Potency is 1.66 µM (active) in [4]; 417 nM (active) in [5]; 296 nM (active) in test [6]; 590 nM (active) in test [7]; 105 nM (active) in test [8]; 296 nM (active) in test [9]. Also, in test [10], the Potency was 209 nM (active).

`CC(C)(C)C(=O)CN1C(=O)[C@H](NC(=O)Nc2cccc(C(=O)O)c2)CN(C2CCCCC2)c2ccccc21`: in test [1], the activation was -7.67%. Also, the Potency entry in test [2], in test [3], in test [5], in test [6], in [7] and in test [8] was “inactive” throughout. Further, the Potency entry in test [9] and in test [10] was “inactive” each time. Besides, in test [4], the viability was 110%.

As to `c1ccc(-c2ccc(CNc3nc(-c4ccccn4)nnc3-c3ccccc3)cc2)cc1`, the activation in test [1] was -11.7%. Further, the Potency result in [2] and in test [3] was “inactive” in each case. The Potency in test [4] is 2.35 µM (active); in test [5] it was 1320 nM (active); in [6] it was 1180 nM (active); in test [7] it was 1320 nM (active); in test [8], 1050 nM (active); in test [9] it was 934 nM (active). Besides, in test [10], the Potency is 1050 nM (active).

As a reminder, the viability is a read-out of living cells in per cent, often relative to untreated cells.
